Results published in PubChem BioAssay (NCI).
About 83,000 compounds went through this panel and 20% of them were active in at least one assay; those are over-represented in the sample as a whole.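 Method: cells in 96-well plates; compound added at one concentration; 48 h incubation; percent growth measured; values under 10 scored active.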 Unmarked numbers belong to inactive results. Calls of active or inactive are those of the source.

Experiments:
Assay in all cases: NCI-60 one-dose screen, 48 h (100 = growth as untreated, 0 = no growth, -100 = all killed)
Settings in all cases: 10 µM
HCT-15 colon = tested on: HCT-15 colon
HT29 colon = tested on: HT29 colon
SNB-75 CNS = tested on: SNB-75 CNS
SNB-19 CNS = tested on: SNB-19 CNS
U251 CNS = tested on: U251 CNS
PC-3 prostate = tested on: PC-3 prostate
SK-MEL-5 melanoma = tested on: SK-MEL-5 melanoma
UACC-62 melanoma = tested on: UACC-62 melanoma
LOX IMVI melanoma = tested on: LOX IMVI melanoma
SK-MEL-28 melanoma = tested on: SK-MEL-28 melanoma
SK-MEL-2 melanoma = tested on: SK-MEL-2 melanoma
EKVX NSCLC = tested on: EKVX NSCLC
SN12C renal = tested on: SN12C renal
UO-31 renal = tested on: UO-31 renal
TK-10 renal = tested on: TK-10 renal
ACHN renal = tested on: ACHN renal
A498 renal = tested on: A498 renal
CCRF-CEM leukemia = tested on: CCRF-CEM leukemia
MOLT-4 leukemia = tested on: MOLT-4 leukemia
CAKI-1 renal = tested on: CAKI-1 renal

| SMILES | growth (HCT-15 colon) | growth (HT29 colon) | growth (SNB-75 CNS) | growth (SNB-19 CNS) | growth (U251 CNS) | growth (PC-3 prostate) | growth (SK-MEL-5 melanoma) | growth (UACC-62 melanoma) | growth (LOX IMVI melanoma) | growth (SK-MEL-28 melanoma) | growth (SK-MEL-2 melanoma) | growth (EKVX NSCLC) | growth (SN12C renal) | growth (UO-31 renal) | growth (TK-10 renal) | growth (ACHN renal) | growth (A498 renal) | growth (CCRF-CEM leukemia) | growth (MOLT-4 leukemia) | growth (CAKI-1 renal) |
| --- | --- | --- | --- | --- | --- | --- | --- | --- | --- | --- | --- | --- | --- | --- | --- | --- | --- | --- | --- | --- |
| COC(=O)C1(O)NC(=C(C#N)C#N)C(C#N)=C1C(=O)c1ccc(OC)c(OC)c1 (stereo not given) | 105% | 99.6% | 94.5% | 97.1% | 92.5% | 76.9% | 101% | 99.3% | 99.4% | 120% | 104% | 113% | 96.7% | 86.7% | 122% | 108% | 93.6% | 92.1% | 92.1% |  |
| Nc1ncnc2c1ncn2C1(CO)OCC(O)C(O)C1O (stereo not given) | 105% | 88.8% | 90.6% | 103% | 101% | 103% | 103% | 105% | 94.4% | 105% | 93.5% | 100% | 103% | 87.9% | 87.3% | 107% | 108% | 101% | 105% |  |
| Nc1ccc(/C=N/Nc2ccnc3c(O)cccc23)c2cccnc12 | 26.1% | 56.8% | 69.9% | 72.7% | 4.7% (active) | 34.8% | 82.3% | 95.2% | -72.9% (active) | 90.9% | 74.1% | 61.8% | 76.9% | 55.8% | 97.7% | 52.9% | 118% | 14.4% | 14.5% |  |
| CC(=O)C1N=NCC1c1ccccc1 (stereo not given) | 96.9% | 105% | 92.1% | 99.9% | 110% | 95.5% | 98.4% | 83.8% | 103% | 112% | 97.3% | 101% | 88.7% | 92.3% | 96.1% | 95.8% |  |  | 96.7% | 95.4% |
| Cc1ccc(NCCN(C)CC(C)O)c2c(=O)c3ccccc3sc12 (stereo not given) | 32.7% | 7.09% (active) | 57% | 54.5% | 31.9% | 41% | 58.1% | -2.71% (active) | 12.6% | 57% | 90.6% | 86.4% | 49.6% | 41.5% | 45% | 29.5% | 68.4% | 31.3% | 2.58% (active) |  |
| CCOC(=O)c1cc(C(=O)c2cc(OC)c(OC)c(OC)c2)n2nc(C)ccc12 | 25.3% | 8.05% (active) | 47.7% | 54% | 19.1% | 30.6% | 3.09% (active) | 59% | 31% | 70.3% | 27.7% | 88.3% | 60.1% | 39.9% | 78% | 49.4% | 23.4% | 17.1% | 18.4% |  |
| Cc1cc(=O)n2nnc3cc(Cl)c(Cl)cc3n12 | 103% | 106% | 95.6% | 110% | 94.8% | 94.4% | 110% | 106% | 87.3% | 105% | 102% | 92.6% | 107% | 81.3% | 102% | 90.2% | 138% | 23.1% | 59.2% |  |
| CCOC(=O)c1cc(C(=O)c2ccc(OC)c(OC)c2)n2c1ccc1ccc3cccnc3c12 | 31.1% | 6.74% (active) | 18% | 45.8% | 24.8% | 22.2% | 17.4% | 47.4% | 31.6% | 60.2% | 19% | 78.6% | 62.1% | 44% | 70.5% | 47.4% | -5.4% (active) | 19.9% | 33.8% |  |
| COc1cc(-c2nn(-c3ccc(NC(=O)NCCCNC(=O)c4ccccc4)cc3)cc2-c2ccncc2)ccc1Cl | 20.3% | 3.51% (active) | 25% | 55.8% | 14.9% | 19.4% | -43.5% (active) | 51.7% | 15.1% | 52.1% | 18% | 51.4% | 54.5% | 29.6% | 59.3% | 23.7% | 12.7% | 14.5% | 23.5% |  |
| COc1ccc(-c2cc(-c3ccc(Cl)cc3)nc(SCCCC(=O)NO)n2)cc1 | 14.5% | 13.3% | -6% (active) | 13.5% | 5.21% (active) | 0.504% (active) | -52.5% (active) | -57.2% (active) | -24.9% (active) | 31.9% | 0.495% (active) | -19.2% (active) | 2.49% (active) | -40.9% (active) | 13.8% | 2.98% (active) | -19% (active) |  | 9.27% (active) | -0.0585% (active) |
| O=S(=O)(Oc1ccc(-c2ccc3sccc3c2)cc1)c1ccc(F)cc1 | 88.9% | 96% | 120% | 103% | 101% | 91% | 97.6% | 80.2% | 96.9% | 103% | 114% | 91.5% | 96.5% | 92.2% | 93.7% | 107% | 95.3% | 86.1% | 89.4% |  |
| O=C(CN(C1CCCCC1)C1CCCCC1)Nc1ccc(S(=O)(=O)c2ccc(NC(=O)CN(C3CCCCC3)C3CCCCC3)cc2)cc1 | -33.7% (active) | -84.2% (active) | 55.8% | 11.1% | -75.9% (active) | -80% (active) | -76.5% (active) | -20.9% (active) | -81% (active) | 12.2% | -35.4% (active) | -43.6% (active) | 30.6% | 10.2% | 56.1% | -33% (active) | 89.4% | -59.7% (active) | -25.2% (active) |  |
| CCOC(=O)c1cc(C(=O)c2cc(OC)c(OC)c(OC)c2)n2c1ccc1c3cccnc3ccc12 | 41.4% | 19.5% | 64.7% | 71.9% | 51% | 63.9% | 34.1% | 57.5% | 46.9% | 80.2% | 40.6% | 93.3% | 78.7% | 69% | 85.3% | 76.2% | 60.6% | 62.7% |  |  |
| COC1OC(COS(=O)OC)C(O)C(O)C1OS(=O)OC (stereo not given) | 96.5% | 103% | 105% | 103% | 99.3% | 100% | 104% | 107% | 100% | 110% | 112% | 103% | 106% | 88.8% | 88.6% | 106% | 116% | 101% |  |  |
| NNC(=O)Oc1c(Cl)cc(Cl)cc1[N+](=O)[O-] | 99.2% | 100% | 106% | 106% | 97.5% | 107% | 103% | 104% | 98% | 108% | 103% | 105% | 111% | 87.4% | 94.1% | 106% | 118% | 100% | 97.6% |  |
| CN(C)CCCOc1cccc(NC2=C(Cl)C(=O)C(Nc3cccc(OCCCN(C)C)c3)=C(Cl)C2=O)c1 | -19.5% (active) | -67.4% (active) | 53.8% | -42.3% (active) | -78% (active) | 0.365% (active) | -96.5% (active) | -72.9% (active) | -82.6% (active) | -72.7% (active) | -65.6% (active) | -95.8% (active) | -69.2% (active) | -92.7% (active) | -99.3% (active) | -98.3% (active) | 44.5% | -37.6% (active) | -37.1% (active) |  |
| CCN(CC)CC(=O)N(CC)c1ccc(C)c(Cl)c1 | 101% | 90.1% | 96.9% | 104% | 87% | 88.2% | 98.4% | 97.7% | 93.2% | 108% | 99.5% | 105% | 101% | 90.7% | 93.6% | 117% | 86.8% | 93.8% | 65.1% |  |
